PubChem BioAssay (NCATS)
Results filed as inconclusive are left out. Calls of active or inactive are those of the source. Unless noted, calls follow the shape of the full dose curve.

Tests used:
[1] = target: Glucocorticoid receptor (Homo sapiens) (UniProt P04150); assay: qHTS assay for small molecule agonists of glucocorticoid receptor signaling (AID 588532; active = well fitted curve in the direction sought with a large enough effect in the signal ratio, with a control signal flat; the % refers to the signal ratio;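 also: 100% = dexamethasone at 0.1 µM and 0% = DMSO only wells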); settings: HeLa MMTV-bla, beta-lactamase ratio, agonist, 18 h; stronger effect = higher value; percent of dexamethasone control, DMSO zero
Procedure, shortened: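 Agonist-mode qHTS: GRE-driven beta-lactamase in HeLa cells exposed 18 h to titrated compounds (up to 92 uM), then CCF4 ratio read after 2 h at RT; Hill-fitted EC50, efficacy relative to 0.1 uM dexamethasone.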

[2] = target: Glucocorticoid receptor (Homo sapiens) (UniProt P04150); assay: qHTS assay for small molecule antagonists of glucocorticoid receptor signaling (AID 588533; active = well fitted inhibition curve with a large enough effect in the signal ratio, with a control signal flat, not every such curve was filed as active; the % refers to the signal ratio;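 also: cells stimulated with 2 nM dexamethasone as agonist; % is scaled to controls: 0 for no effect and ±100 for the full control effect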); settings: HeLa MMTV-bla, GRE beta-lactamase ratio, antagonist mode, 18 h; series mostly up to 76.8 µM
Procedure, shortened: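 Antagonist-mode qHTS: compound titrations added to GRE-bla HeLa cells, then dexamethasone 2 nM final; 18 h, 37 C. CCF4 FRET fluorescence normalized to dexamethasone and DMSO; IC50 from Hill fit.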

[3] = qHTS assay for small molecule antagonists of peroxisome proliferator-activated receptor delta signaling (AID 588535); settings: HEK293T PPARd-UAS-bla, beta-lactamase FRET ratio, 18 h; 460 nm channel;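 also: cells co-treated with a PPAR-delta agonist as stimulator during compound exposure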
Procedure, shortened: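 Titrations were run on PPAR-delta-UAS-bla HEK293T cells in charcoal/dextran-stripped serum, incubated 18 h at 37 C. CCF4 fluorescence (460/530 nm) after 2 h RT; Hill equation yields IC50 and maximal response.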

[4] = target: Vitamin D3 receptor (Homo sapiens) (UniProt P11473); assay: qHTS assay for small molecule antagonists of vitamin D receptor signaling (AID 588541); settings: HEK293T VDR-UAS-bla, beta-lactamase ratio, antagonist mode; series mostly up to 76.7 µM;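 also: receptor activated by calcitriol during compound treatment; % is scaled to controls: 0 for no effect and ±100 for the full control effect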
Procedure, shortened: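 Antagonist-mode beta-lactamase reporter assay: HEK293T VDR-UAS-bla cells were exposed to titrated compound alongside 1-alpha,25-dihydroxyvitamin D3 at 3 nM final for 16 h. Values were normalized to the 50 nM agonist control and DMSO basal, with IC50 and efficacy from Hill equation fits.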

[5] = target: Vitamin D3 receptor (Homo sapiens) (UniProt P11473); assay: qHTS assay for small molecule agonists of vitamin D receptor signaling (AID 588543); settings: HEK293T VDR-UAS-bla, beta-lactamase ratio, 16 h; series mostly up to 76.8 µM;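 also: 0% = DMSO basal and 100% = reference agonist control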
Procedure, shortened: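 qHTS in agonist mode: compound titrations stimulate a VDR-driven β-lactamase reporter in HEK293T cells over 16 h at 37 °C. Response normalized to 50 nM 1α,25-dihydroxyvitamin D3 = 100%, DMSO = 0%; Hill fitting gives EC50 and maximal response.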

[6] = qHTS assay for small molecule agonists of retinoid X receptor alpha signaling (AID 588544); settings: HEK293T RXRa-UAS-bla, beta-lactamase reporter, 18 h; 530 nm emission;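 as to activation: 0% = DMSO basal wells and 100% = reference agonist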
[7] = target: Retinoic acid receptor RXR-alpha (Homo sapiens) (UniProt P19793); assay: as above; settings: HEK293T RXRa-UAS-bla, beta-lactamase reporter, 18 h; series mostly up to 76.7 µM
[8] = target: Thyroid hormone receptor beta (Homo sapiens) (UniProt P10828); assay: qHTS assay for small molecule agonists of thyroid hormone receptor beta signaling (AID 588545); settings: TR-UAS-bla GripTite HEK 293, beta-lactamase ratio, agonist mode, 18 h; series mostly up to 76.7 µM;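 also: 0% = DMSO only and 100% = 10 nM T3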
Procedure, shortened: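 Stimulation of a TR-driven beta-lactamase reporter was quantified in GripTite HEK 293 cells. Compound series ran for 18 hrs; curves were normalized to T3 and DMSO controls and fitted to yield EC50.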

[9] = qHTS assay for small molecule antagonists of retinoid X receptor alpha signaling (AID 588546; active = well fitted inhibition curve with a large enough effect in the signal ratio, with a control signal flat, not every such curve was filed as active; the % refers to the signal ratio;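 also: cells stimulated with 9-cis-retinoic acid as agonist; % is scaled to controls: 0 for no effect and ±100 for the full control effect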); settings: HEK293T RXRa-UAS-bla, beta-lactamase ratio, antagonist mode; measured here: W530 green channel, cytotoxicity proxy
Procedure, shortened: (§1)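 Beta-lactamase reporter inhibition, read as CCF4 fluorescence ratio (ex 405, em 460/530 nm) after 2 h at RT. HEK293T UAS-bla cells, 2500/well, were stimulated with 9-cis-RA at 500 or 100 nM final alongside test compound for 18 h at 37 C.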

[10] = target: Retinoic acid receptor RXR-alpha (Homo sapiens) (UniProt P19793); assay: as above; settings: HEK293T RXRa-UAS-bla, beta-lactamase ratio, antagonist mode
Procedure, shortened: as §1

[11] = qHTS assay for small molecule agonists of the antioxidant response element (ARE) signaling pathway (AID 651741; active = well fitted activation curve with a large enough effect in the signal ratio; the % refers to the signal ratio; also: potency is read from the fitted curve at half-maximal effect; as to activation: % of control where 0% means no effect); settings: HepG2 ARE-bla reporter, beta-lactamase FRET ratio, 16 h; series mostly up to 96 µM
Procedure, shortened: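 Beta-lactamase reporter under ARE control in HepG2 cells, 2,000 per well, was induced by 16 h compound treatment at 37 C. Read-out was fluorescence from LiveBLAzer B/G FRET substrate after 2 h at room temperature.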

[12] = qHTS assay for environmental chemicals that activate the Aryl hydrocarbon Receptor (AhR) signaling pathway (AID 651777; active = well fitted curve in the direction sought with a large enough effect; an effect the other way counts as inactive or inconclusive; also: % of control where 0% means no effect; nearly all actives have a fitted effect of over 15% in size); settings: 1A2-DRE human hepatoma cells, luciferase, 24 h; activation: stronger effect = higher value
Procedure, shortened: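 Stable CYP1A2 promoter/DRE-luciferase human hepatoma line treated 24 hr; One-Glo luminescence, 30 min RT.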

[13] = qHTS assay for small molecule agonists of the antioxidant response element (ARE) signaling pathway measured by Nrf2-dependant transcriptional activity - cell viability counter screen (AID 720653; active = well fitted curve in the direction sought with a large enough effect in the repeat runs; an effect the other way counts as inactive or inconclusive; also: % is scaled to controls: 0 for no effect and ±100 for the full control effect); settings: ARE-bla HepG2 viability, CellTiter-Glo ATP luminescence, 16 h; max response: stronger effect = lower value
Procedure, shortened: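 Cytotoxicity counter screen: intracellular ATP quantified by CellTiter-Glo luminescence in the same ARE-bla HepG2 plates, after 16 h compound exposure and a 2 h beta-lactamase substrate step.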

[14] = qHTS assay for cell viability of HEK293 cells (AID 743288; active = well fitted curve in the direction sought with a large enough effect; an effect the other way counts as inactive or inconclusive; also: % is scaled to controls: 0 for no effect and ±100 for the full control effect; nearly all actives have a fitted effect of over 50% in size); settings: ATP luminescence (CellTiter-Glo), 18 h; max response: stronger effect = lower value
Procedure, shortened: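 Quantitative high-throughput screen: compounds were pinned onto parental HEK293 cells (2,000 per well) after a minimum 5 h settling at 37 C, incubated 18 h at 37 C, and intracellular ATP measured by luciferase luminescence.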

[15] = qHTS assay for cell viability of the p53RE-bla HCT-116 cell line (AID 743292; active = well fitted curve in the direction sought with a large enough effect; an effect the other way counts as inactive or inconclusive; also: % is scaled to controls: 0 for no effect and ±100 for the full control effect; nearly all actives have a fitted effect of over 55% in size); settings: p53RE-bla HCT-116 viability, ATP luminescence, 16 h; series mostly up to 95 µM
Procedure, shortened: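 Readout: CellTiter-Glo luminescence after 30 min RT. Treatment: compounds in DMSO, 16 h, 37 C. Cells: CellSensor p53RE-bla HCT-116, 4,000/well, preincubated 5 h.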

[16] = target: Nuclear receptor subfamily 1 group I member 2 (Rattus norvegicus) (UniProt Q9R1A7); assay: qHTS assay for small molecule activators of the rat pregnane X receptor (rPXR) signaling pathway (AID 651751; call rule not given here; also: 0% is about no effect); settings: rPXR reporter cells, luciferase (One-Glo), 24 h
[17] = qHTS assay for small molecule activators of the human pregnane X receptor (PXR) signaling pathway (AID 720659; call rule not given here; also: 0% is about no effect); settings: DPX-2 HepG2 CYP3A4-luciferase, 24 h; series mostly up to 92.3 µM
[18] = target: Peroxisome proliferator-activated receptor alpha (Homo sapiens) (UniProt Q07869); assay: qHTS assay for small molecule agonists of the peroxisome proliferator-activated receptor alpha (PPARalpha) signaling pathway (AID 651778; active = well fitted curve in the direction sought with a large enough effect; an effect the other way counts as inactive or inconclusive; also: % of control where 0% means no effect); settings: PathHunter PPARalpha complementation, chemiluminescence, 6 h; max response: stronger effect = higher value
Procedure, shortened: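 Chemiluminescence from complemented enzyme reported PPARalpha activation in cells after 6 hr of compound treatment at 37 C. The detection reagent was incubated for 60 min at room temperature, and compounds were scored as agonists.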

[19] = qHTS assay for small molecule agonists of the antioxidant response element (ARE) signaling pathway measured by Nrf2-dependant transcriptional activity (AID 720636; active = well fitted curve in the direction sought with a large enough effect in the repeat runs; an effect the other way counts as inactive or inconclusive;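 also: HepG2 cells with an ARE-driven luciferase reporter; % of control where 0% means no effect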); settings: ARE-luc HepG2, Nrf2 luciferase reporter, 16 h; series mostly up to 92.4 µM
Procedure, shortened: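 Reporter gene assay, HepG2 ARE-luc: 16 hr compound, 37 C, 5% CO2; read-out luciferase luminescence.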

[20] = qHTS assay for small molecule activators of the p53 signaling pathway (AID 651743; active = well fitted activation curve with a large enough effect in the signal ratio, not every such curve was filed as active; the % refers to the signal ratio; also: % of control where 0% means no effect); settings: HCT-116 p53RE-bla, beta-lactamase FRET ratio, 16 h; activation: stronger effect = higher value
Procedure, shortened: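 After 16 hours compound treatment at 37 C, HCT-116 cells stably expressing p53RE-driven beta-lactamase were loaded with LiveBLAzer B/G FRET substrate for 2 hours at room temperature. Fluorescence intensity served as the p53 activation read-out.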

Sequence of Nuclear receptor subfamily 1 group I member 2 (Rattus norvegicus) (Q9R1A7 whole entry, looked up): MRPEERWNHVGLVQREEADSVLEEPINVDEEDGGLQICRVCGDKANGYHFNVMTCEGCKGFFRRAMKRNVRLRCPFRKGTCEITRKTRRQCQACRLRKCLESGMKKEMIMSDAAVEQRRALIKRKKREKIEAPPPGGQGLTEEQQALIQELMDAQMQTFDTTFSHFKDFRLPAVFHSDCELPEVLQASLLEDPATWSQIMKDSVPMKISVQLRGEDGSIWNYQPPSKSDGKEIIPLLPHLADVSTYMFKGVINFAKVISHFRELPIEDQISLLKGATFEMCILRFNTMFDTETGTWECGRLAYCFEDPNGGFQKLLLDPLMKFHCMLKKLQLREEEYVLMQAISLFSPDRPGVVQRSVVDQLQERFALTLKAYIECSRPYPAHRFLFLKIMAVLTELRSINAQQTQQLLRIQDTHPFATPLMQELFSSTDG
Sequence of Retinoic acid receptor RXR-alpha (Homo sapiens) (P19793 whole entry, looked up): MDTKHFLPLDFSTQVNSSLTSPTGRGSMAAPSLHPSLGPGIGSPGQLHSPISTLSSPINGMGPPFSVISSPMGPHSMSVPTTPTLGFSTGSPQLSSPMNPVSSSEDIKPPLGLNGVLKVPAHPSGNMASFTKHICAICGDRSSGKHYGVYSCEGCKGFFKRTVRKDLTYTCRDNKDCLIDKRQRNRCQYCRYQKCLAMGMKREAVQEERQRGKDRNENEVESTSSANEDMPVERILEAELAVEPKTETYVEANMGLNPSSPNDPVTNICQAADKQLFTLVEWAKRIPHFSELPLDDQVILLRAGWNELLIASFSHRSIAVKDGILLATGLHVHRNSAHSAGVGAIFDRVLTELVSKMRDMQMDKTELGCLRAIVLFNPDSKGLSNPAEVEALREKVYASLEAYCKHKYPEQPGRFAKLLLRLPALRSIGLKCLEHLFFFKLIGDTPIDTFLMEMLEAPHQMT
Sequence of Glucocorticoid receptor (Homo sapiens) (P04150 whole entry, looked up): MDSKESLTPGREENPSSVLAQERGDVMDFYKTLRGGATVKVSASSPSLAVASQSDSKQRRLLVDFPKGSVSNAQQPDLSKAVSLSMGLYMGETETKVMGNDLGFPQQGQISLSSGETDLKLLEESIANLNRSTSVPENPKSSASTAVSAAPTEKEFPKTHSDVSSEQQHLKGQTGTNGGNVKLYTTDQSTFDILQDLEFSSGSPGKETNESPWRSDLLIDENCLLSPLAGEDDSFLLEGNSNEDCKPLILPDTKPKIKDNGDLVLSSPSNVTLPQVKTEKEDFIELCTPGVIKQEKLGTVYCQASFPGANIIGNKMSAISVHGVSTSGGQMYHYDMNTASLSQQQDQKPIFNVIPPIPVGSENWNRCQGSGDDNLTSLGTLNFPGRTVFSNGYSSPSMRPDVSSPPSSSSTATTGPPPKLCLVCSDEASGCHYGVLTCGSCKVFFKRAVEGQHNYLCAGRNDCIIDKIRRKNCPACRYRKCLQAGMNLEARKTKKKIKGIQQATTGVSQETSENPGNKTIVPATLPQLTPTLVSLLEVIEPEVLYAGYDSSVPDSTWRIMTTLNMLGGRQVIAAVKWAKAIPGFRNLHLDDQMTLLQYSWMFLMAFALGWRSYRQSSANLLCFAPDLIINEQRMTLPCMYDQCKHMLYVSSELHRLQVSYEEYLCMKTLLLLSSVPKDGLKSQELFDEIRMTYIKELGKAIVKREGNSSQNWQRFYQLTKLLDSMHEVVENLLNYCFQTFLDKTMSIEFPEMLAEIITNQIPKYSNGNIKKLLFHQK
Sequence of Thyroid hormone receptor beta (Homo sapiens) (P10828 whole entry, looked up): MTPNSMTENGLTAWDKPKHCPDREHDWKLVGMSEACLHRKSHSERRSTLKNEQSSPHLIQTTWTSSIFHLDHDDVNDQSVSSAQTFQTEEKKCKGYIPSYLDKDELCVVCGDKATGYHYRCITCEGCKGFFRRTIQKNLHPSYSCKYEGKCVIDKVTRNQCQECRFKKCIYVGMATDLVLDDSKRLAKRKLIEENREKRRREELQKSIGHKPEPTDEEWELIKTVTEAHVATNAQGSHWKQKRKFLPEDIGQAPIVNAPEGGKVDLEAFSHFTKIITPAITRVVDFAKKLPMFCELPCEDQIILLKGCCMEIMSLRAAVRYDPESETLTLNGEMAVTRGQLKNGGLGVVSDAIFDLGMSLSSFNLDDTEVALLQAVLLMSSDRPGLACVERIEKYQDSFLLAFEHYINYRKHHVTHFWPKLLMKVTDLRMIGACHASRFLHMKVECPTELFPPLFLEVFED
Sequence of Vitamin D3 receptor (Homo sapiens) (P11473 whole entry, looked up): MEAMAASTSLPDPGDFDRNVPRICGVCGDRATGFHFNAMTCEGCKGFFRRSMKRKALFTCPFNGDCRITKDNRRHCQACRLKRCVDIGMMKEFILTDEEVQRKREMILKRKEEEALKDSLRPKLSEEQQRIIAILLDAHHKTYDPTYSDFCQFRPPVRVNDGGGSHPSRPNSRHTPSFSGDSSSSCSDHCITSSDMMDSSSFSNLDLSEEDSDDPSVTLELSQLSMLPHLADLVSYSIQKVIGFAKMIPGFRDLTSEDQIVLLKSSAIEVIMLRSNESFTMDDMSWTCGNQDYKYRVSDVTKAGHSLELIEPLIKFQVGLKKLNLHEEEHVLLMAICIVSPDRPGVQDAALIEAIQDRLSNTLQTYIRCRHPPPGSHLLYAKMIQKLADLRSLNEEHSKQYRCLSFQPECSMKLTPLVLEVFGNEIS
Sequence of Peroxisome proliferator-activated receptor alpha (Homo sapiens) (Q07869 whole entry, looked up): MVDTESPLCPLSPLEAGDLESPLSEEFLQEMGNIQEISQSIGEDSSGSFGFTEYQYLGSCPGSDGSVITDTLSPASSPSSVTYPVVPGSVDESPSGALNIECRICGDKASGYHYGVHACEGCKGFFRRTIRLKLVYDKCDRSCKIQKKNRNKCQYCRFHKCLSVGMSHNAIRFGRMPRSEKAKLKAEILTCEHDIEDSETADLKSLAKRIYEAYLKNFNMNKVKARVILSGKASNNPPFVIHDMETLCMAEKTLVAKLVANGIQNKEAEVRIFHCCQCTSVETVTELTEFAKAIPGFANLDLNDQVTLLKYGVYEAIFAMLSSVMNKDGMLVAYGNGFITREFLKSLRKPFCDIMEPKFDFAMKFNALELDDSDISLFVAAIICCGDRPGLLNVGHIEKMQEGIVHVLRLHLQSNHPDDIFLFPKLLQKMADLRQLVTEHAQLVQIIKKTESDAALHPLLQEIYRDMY

Cc1ccc(N)c(S(=O)(=O)O)c1
-0.582%: max response [6]
active: Potency [11] 61.1 µM
inactive: activation [1] -5.18% | Potency [2] | Potency [4] | outcome [5] | Potency [7] | Potency [8] | max response [10] -14.4% | activation [12] 8.24% | max response [13] -14.4% | max response [14] -6.79% | Potency [15] | max response [16] 3.5% | outcome [17]
11.7%: max response [3]
1.46%: max response [9]

CCOCCOCCOC(C)=O
-12.8%: max response [9]
31.4%: max response [3]
inactive: activation [1] -7.35% | Potency [2] | Potency [4] | outcome [5] | Potency [7] | Potency [8] | max response [10] 7.1% | Potency [11] | activation [12] -0.223% | max response [13] 2.87% | max response [14] 0.368% | Potency [15] | max response [16] 0.7% | outcome [17]
0.881%: max response [6]

O=C(O)c1cc2ccccc2cc1O
2.59%: max response [9]
inactive: activation [1] 2.47% | Potency [2] | Potency [4] | outcome [5] | Potency [7] | max response [10] -6.59% | max response [13] -1.53% | max response [14] -12.6% | Potency [15] | max response [16] 0.928%
18.1%: max response [6]

COC(=O)CCSCCC(=O)OC
-8.85%: max response [9]
13.2%: max response [3]
inactive: activation [1] 8.88% | Potency [2] | Potency [8] | max response [10] -2.91% | max response [18] -1.49% | Potency [19] | max response [13] 1.34% | max response [14] -5.77% | Potency [15] | max response [16] 0.101% | outcome [17]

C1=C/CC/C=C/CC/C=C/CC/1
5.63%: max response [9]
inactive: activation [1] 2.01% | Potency [2] | Potency [4] | outcome [5] | Potency [8] | max response [10] -14.4% | Potency [11] | activation [20] -6.28% | max response [18] 0.0417% | Potency [19] | max response [13] -8.56% | max response [14] -8.62% | Potency [15] | max response [16] 13.1% | outcome [17]
18.8%: max response [3]

CSC(=O)c1cccc2nnsc12
-10.7%: max response [9]
-10.1%: max response [6]
21.6%: max response [3]
inactive: activation [1] -11.5% | outcome [5] | Potency [7] | Potency [8] | max response [10] 12.7% | activation [20] 1.69% | activation [12] 0.806% | max response [18] -3.32% | Potency [19] | max response [13] 15.6% | outcome [17]

CS(C)=O
-13.1%: max response [9]
inactive: activation [1] -5.87% | Potency [2] | Potency [4] | outcome [5] | Potency [8] | max response [10] 10.4% | activation [20] 1.22% | activation [12] 0.193% | max response [18] 0.892% | Potency [19] | max response [13] 16.4% | max response [14] 1.99% | Potency [15] | max response [16] 2.97% | outcome [17]
23%: max response [3]
